# Experimental data: PubChem BioAssay (NCI)
# Compounds without any hit were thinned out: in the full panel of roughly 83,000, 20% have a hit.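 For each line, cells grew in 96-well plates with the test compound present at a single concentration for 48 hours.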 Values without a mark were called inactive. Calls of active or inactive are those of the source. Rule for the calls: active = growth percent below 10; inactive = the rest.
# Key:
# Experiment in all cases: NCI-60 one-dose screen, 48 h (100 = growth as untreated, 0 = no growth, -100 = all killed)
# Conditions in all cases: 10 µM unless noted
# NCI-H226 lung = tested on: NCI-H226 lung
# NCI-H322M lung = tested on: NCI-H322M lung
# HOP-62 NSCLC = tested on: HOP-62 NSCLC
# NCI-H460 lung = tested on: NCI-H460 lung
# HOP-92 NSCLC = tested on: HOP-92 NSCLC
# NCI-H522 lung = tested on: NCI-H522 lung
# A549/ATCC NSCLC = tested on: A549/ATCC NSCLC
# 786-0 renal = tested on: 786-0 renal
# COLO 205 colon = tested on: COLO 205 colon
# DU-145 prostate = tested on: DU-145 prostate
SMILES,growth (NCI-H226 lung),growth (NCI-H322M lung),growth (HOP-62 NSCLC),growth (NCI-H460 lung),growth (HOP-92 NSCLC),growth (NCI-H522 lung),growth (A549/ATCC NSCLC),growth (786-0 renal),growth (COLO 205 colon),growth (DU-145 prostate)
Cn1ccnc1C(=O)/C=C/c1ccc(NC(=O)Nc2ccccc2)cc1,35.9%,28.8%,16.1%,-56.7% (active),57.4%,11.9%,6.79% (active),5.89% (active),11.1%,4.23% (active)
Clc1ccc2c(NCCCn3ccnc3)c3oc4ccc(Cl)cc4c3nc2c1,57.8%,71%,66.6%,11.1%,57.4%,82.9%,89.2%,41.6%,96.5%,92%
CCCCN1C(=O)/C(=c2\sc3n(c2=O)C2C(NN=3)N(CC)C(=O)N2CC)c2cc(Cl)ccc21 (stereo not given),89.8%,96.3%,83.1%,78.5%,71.3%,46.5%,89.3%,90.7%,114%,94.8%
O=C(CCN1C(=O)/C(=C/c2ccccc2)SC1=S)N1CCOCC1,104%,87.2%,114%,99.3%,94.6%,58.3%,101%,82.6%,119%,77.3%
CN(C)CCCOc1c2ccc(Cl)cc2nc2c1oc1ccc(Cl)cc12,1.15% (active),18.8%,32.8%,-74.2% (active),3.27% (active),21%,-45.3% (active),-93.2% (active),-11.1% (active),-75.7% (active)
N/C(=N\c1nc2c(Br)cccc2s1)C(Br)Br,48.9%,31.8%,39.8%,-20.4% (active),-3.75% (active),-75.1% (active),21.8%,-14.3% (active),1.7% (active),-21.8% (active)
COc1ccccc1C(=O)CSc1nc(Nc2ccc(S(N)(=O)=O)cc2)c2ccccc2n1,94.9%,82.6%,86.7%,85.1%,89.6%,90.5%,98.5%,91%,107%,96.9%
COc1cccc(COc2ccc(/C=C3/C(=O)Nc4cc(Cl)ccc43)cc2)c1,84.9%,83.9%,85.4%,103%,79.8%,84%,92.4%,102%,102%,98.5%
N#Cc1ccc(/C=N/NC(=O)c2[nH]c3ccc(Br)cc3c2-c2ccccc2)s1,46.9%,45.9%,26.9%,3.12% (active),33.9%,-22.7% (active),22.4%,10.2%,-13.3% (active),19.3%
O=C(NNc1nc2cc(F)ccc2n2c(CN3CC4(COC4)C3)ccc12)c1cnccn1,7.31% (active),22.7%,23%,-7.69% (active),45.2%,2.26% (active),13.2%,-6.84% (active),20.2%,24.8%
Fc1ccc(-c2cc3nc(C(Cl)Cl)nc(-c4ccc(Cl)cc4)n3n2)cc1,78.9%,-44.9% (active),-25.8% (active),-66.3% (active),24.7%,30.3%,-58.2% (active),47.4%,-56.6% (active),-23% (active)
CC(C)(C)OC(=O)N1C(=O)c2c(c3c4ccccc4[nH]c3c3ccc4ccccc4c23)C1=O,61.3%,52.8%,52.2%,37.3%,87.9%,47.2%,59.7%,77.1%,68.1%,57.3%
CN1C(=S)N(C)C2C1NN=C1SC(c3ccccc3)=CC(=O)N12 (stereo not given),83.6%,104%,109%,103%,72.8%,87.2%,93.7%,98%,111%,106%
